# Assay results published in the supplement of paper PMC9694430.
# Counter-ions that a name gives are not always drawn.
# Key:
# Test in all cases: thermal shift delta Tm vs DMSO control; higher = stronger stabilization (binding)
# Conditions in all cases: 12.5 µM; protein concentration 2 µM
# LOC_OS01G01410-cb001 = test system: LOC_OS01G01410-cb001
# Outline: (§1)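 Thermal shift values come from differential scanning fluorimetry on purified rice kinase domains made in E. coli, with melting temperatures obtained from Boltzmann fits. Samples of 19.5 μl held 2 μM kinase, 100 mM potassium phosphate pH 7.5, 150 mM NaCl, 10% glycerol, 5 × SYPRO Orange and compound in DMSO, and were heated from 25°C to 95°C at 0.05°C/s. Each shift is a triplicate mean relative to the DMSO-only protein sample.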
# LOC_OS01G02750-cb003 = test system: LOC_OS01G02750-cb003
# Outline: as §1
# LOC_OS01G10900-cb004 = test system: LOC_OS01G10900-cb004
# Outline: as §1
# LOC_OS01G13800-cb001 = test system: LOC_OS01G13800-cb001
# Outline: as §1
# LOC_OS01G14860-cb001 = test system: LOC_OS01G14860-cb001
# Outline: as §1
# LOC_OS01G21960-cb002 = test system: LOC_OS01G21960-cb002
# Outline: as §1
# LOC_OS01G39600-cb002 = test system: LOC_OS01G39600-cb002
# Outline: as §1
# LOC_OS01G48390-cb002 = test system: LOC_OS01G48390-cb002
# Outline: as §1
# LOC_OS01G51400-cb002 = test system: LOC_OS01G51400-cb002
# Outline: as §1
# LOC_OS01G52050-cb004 = test system: T1, LOC_OS01G52050-cb004
# T1 sequence (whole entry): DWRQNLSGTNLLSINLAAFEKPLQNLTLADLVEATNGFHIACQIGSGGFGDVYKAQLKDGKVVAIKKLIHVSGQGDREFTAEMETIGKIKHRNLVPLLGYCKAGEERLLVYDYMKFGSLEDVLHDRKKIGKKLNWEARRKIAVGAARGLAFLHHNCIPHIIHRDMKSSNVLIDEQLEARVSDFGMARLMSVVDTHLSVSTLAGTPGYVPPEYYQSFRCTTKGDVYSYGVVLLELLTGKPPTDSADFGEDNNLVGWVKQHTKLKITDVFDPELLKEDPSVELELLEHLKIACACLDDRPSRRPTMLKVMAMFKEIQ
# Outline: as §1
# LOC_OS01G57100-cb003 = test system: LOC_OS01G57100-cb003
# Outline: as §1
# LOC_OS01G60330-cb001 = test system: LOC_OS01G60330-cb001
# Outline: as §1
# LOC_OS01G60700-cb002 = test system: LOC_OS01G60700-cb002
# Outline: as §1
# LOC_OS01G63280-cb003 = test system: LOC_OS01G63280-cb003
# Outline: as §1
# LOC_OS01G67340-cb003 = test system: LOC_OS01G67340-cb003
# Outline: as §1
# LOC_OS01G70970-cb002 = test system: LOC_OS01G70970-cb002
# Outline: as §1
# LOC_OS02G07810-cb001 = test system: LOC_OS02G07810-cb001
# Outline: as §1
# LOC_OS02G08530-cb003 = test system: LOC_OS02G08530-cb003
# Outline: as §1
# LOC_OS02G14120-cb001 = test system: LOC_OS02G14120-cb001
# Outline: as §1
# LOC_OS02G17970-cb001 = test system: LOC_OS02G17970-cb001
# Outline: as §1
# 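Note: purified Escherichia coli-expressed rice kinase domain construct.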
SMILES,thermal shift delta Tm (LOC_OS01G01410-cb001),thermal shift delta Tm (LOC_OS01G02750-cb003),thermal shift delta Tm (LOC_OS01G10900-cb004),thermal shift delta Tm (LOC_OS01G13800-cb001),thermal shift delta Tm (LOC_OS01G14860-cb001),thermal shift delta Tm (LOC_OS01G21960-cb002),thermal shift delta Tm (LOC_OS01G39600-cb002),thermal shift delta Tm (LOC_OS01G48390-cb002),thermal shift delta Tm (LOC_OS01G51400-cb002),thermal shift delta Tm (LOC_OS01G52050-cb004),thermal shift delta Tm (LOC_OS01G57100-cb003),thermal shift delta Tm (LOC_OS01G60330-cb001),thermal shift delta Tm (LOC_OS01G60700-cb002),thermal shift delta Tm (LOC_OS01G63280-cb003),thermal shift delta Tm (LOC_OS01G67340-cb003),thermal shift delta Tm (LOC_OS01G70970-cb002),thermal shift delta Tm (LOC_OS02G07810-cb001),thermal shift delta Tm (LOC_OS02G08530-cb003),thermal shift delta Tm (LOC_OS02G14120-cb001),thermal shift delta Tm (LOC_OS02G17970-cb001)
Nc1ncccc1-c1nc2ccc(-c3ccccc3)nc2n1-c1ccc(C2(N)CCC2)cc1 [Miransertib (ARQ 092) HCl],0.37 °C,2.32 °C,0.6 °C,-0.45 °C,0.59 °C,0.09 °C,0.14 °C,0.09 °C,0.08 °C,0.78 °C,-0.19 °C,0.58 °C,-0.42 °C,-0.11 °C,0.08 °C,0.38 °C,-1.04 °C,0.49 °C,1.05 °C,-0.46 °C
COc1ccc(CNC(=O)Nc2ncc([N+](=O)[O-])s2)cc1,0.9 °C,0.85 °C,0.34 °C,0.54 °C,3.27 °C,1.49 °C,-4.25 °C,0.63 °C,-0.45 °C,0.42 °C,1.87 °C,0.81 °C,1.38 °C,0.15 °C,0.55 °C,0.54 °C,1.25 °C,1.46 °C,-0.24 °C,1.43 °C
CC(C)CC(NC(=O)C(Cc1ccccc1)NC(=O)C(CCC(N)=O)NC(=O)C(Cc1ccc(O)cc1)NC(=O)C(C)NC(=O)CNC(=O)C(CCCCN)NC(=O)C(Cc1c[nH]c2ccccc12)NC(=O)C(NC(=O)C(Cc1c[nH]c2ccccc12)NC(=O)C(CCCCN)NC(=O)CNC(=O)C(CC(N)=O)NC(=O)C(CCC(=O)O)NC(=O)C(Cc1c[nH]c2ccccc12)NC(=O)C(NC(=O)C(Cc1c[nH]c2ccccc12)NC(=O)C(CO)NC(=O)CNC(=O)C1CCCN1C(=O)C(Cc1c[nH]c2ccccc12)NC(=O)C(CCC(N)=O)NC(=O)C(Cc1ccccc1)NC(=O)CNC(=O)C(N)Cc1c[nH]cn1)C(C)O)C(C)O)C(=O)NC(CCCCN)C(=O)NCC(=O)NCC(=O)NCC(=O)NCC(=O)NC(CO)C(=O)NC(CCCNC(=N)N)C(=O)NC(CCCNC(=N)N)C(=O)NC(CCCNC(=N)N)C(=O)NC(CCCNC(=N)N)C(=O)NC(CCCNC(=N)N)C(=O)NC(CCCNC(=N)N)C(=O)NC(CCCNC(=N)N)C(=O)NC(CCCNC(=N)N)C(=O)NC(CCCNC(=N)N)C(=O)O (stereo not given),0.36 °C,-0.66 °C,1.09 °C,1.22 °C,0.08 °C,1.26 °C,2 °C,1.2 °C,-0.25 °C,1.43 °C,0.58 °C,0.74 °C,0.22 °C,0.38 °C,1.17 °C,0.55 °C,0.74 °C,0.87 °C,1.8 °C,-0.53 °C
Cc1ccc(-n2nc(C(C)(C)C)cc2NC(=O)Nc2ccc(OCCN3CCOCC3)c3ccccc23)cc1 [Doramapimod (BIRB 796)],0.6 °C,0.28 °C,0.4 °C,0.47 °C,1.26 °C,0.35 °C,0.04 °C,0.73 °C,0.2 °C,1.1 °C,1.19 °C,1.27 °C,0.98 °C,1.11 °C,0.16 °C,0.56 °C,0.89 °C,0.89 °C,0.95 °C,0.9 °C
Cc1cc(Nc2nc(N[C@@H](C)c3ncc(F)cn3)ncc2Cl)[nH]n1,4.53 °C,2.77 °C,0.35 °C,-0.03 °C,2.85 °C,2.53 °C,4.56 °C,6.25 °C,0.55 °C,0.71 °C,1.57 °C,4.82 °C,0.28 °C,1.3 °C,-0.24 °C,2.3 °C,0.96 °C,2.02 °C,8.03 °C,0.48 °C
CNC(=O)c1ccc(Nc2ncc(C(F)(F)F)c(NCc3nccnc3N(C)S(C)(=O)=O)n2)cc1,1.64 °C,3.47 °C,1.96 °C,-0.3 °C,7.22 °C,2.6 °C,5.05 °C,3.16 °C,0.96 °C,6.78 °C,0.61 °C,2.42 °C,1.41 °C,0.96 °C,1.45 °C,7.62 °C,0.24 °C,2.72 °C,6.02 °C,0.65 °C
C#Cc1cccc(Nc2ncnc3cc(OCCOC)c(OCCOC)cc23)c1 [Erlotinib],0.56 °C,0.35 °C,0.59 °C,0.04 °C,0.32 °C,0.72 °C,2.19 °C,0.85 °C,-0.14 °C,0.19 °C,-0.31 °C,-0.11 °C,0.43 °C,-0.09 °C,0.02 °C,0.34 °C,-0.06 °C,0.9 °C,1.45 °C,0.75 °C
CC(C)(C)c1ccc(S(=O)(=O)/C=C/C#N)cc1,-0.73 °C,-1.97 °C,-1.97 °C,0.14 °C,-0.21 °C,1.29 °C,-0.46 °C,0.36 °C,0.18 °C,-3.59 °C,3.12 °C,-0.21 °C,1.42 °C,-3.74 °C,0.12 °C,-4.09 °C,0.63 °C,1.02 °C,-0.46 °C,5.71 °C
CCN1CCN(Cc2ccc(C(=O)Nc3ccc(C)c(Oc4ccc5c(c4)CC(=O)N5)c3)cc2C(F)(F)F)CC1,0.03 °C,1.85 °C,2.1 °C,0.59 °C,0.51 °C,1.73 °C,-0.14 °C,0.94 °C,0.25 °C,1.08 °C,2.21 °C,1.36 °C,1.34 °C,0.98 °C,1.05 °C,0.43 °C,1.19 °C,0.8 °C,0.22 °C,1.43 °C
COc1cc(CCc2cc(NC(=O)c3ccc(N4CC(C)NC(C)C4)cc3)n[nH]2)cc(OC)c1 (stereo not given),1.93 °C,0.89 °C,7.96 °C,-0.99 °C,0.38 °C,0.1 °C,0.43 °C,6.33 °C,0.35 °C,0 °C,0.84 °C,0.69 °C,0.93 °C,0.35 °C,0.25 °C,0.66 °C,0.89 °C,1.49 °C,2.12 °C,-0.05 °C
CNC(=O)c1nn(C)c2c1C(C)(C)Cc1cnc(Nc3ccc(N4CCN(C)CC4)cc3)nc1-2,2.97 °C,4.29 °C,7.64 °C,-1.53 °C,0.36 °C,1.9 °C,0.04 °C,1.65 °C,0.17 °C,5.55 °C,1.59 °C,0.33 °C,0.69 °C,-0.14 °C,1.14 °C,0.87 °C,0.68 °C,1.93 °C,4.82 °C,0.05 °C
